Compound activity from PubChem.
bCat KO growth: beta-catenin-lacking colon tumor cell growth suppression; viability, % at 10 µM; HCT116 beta-catenin knockout viability, CellTiter-Glo, 60 h; active compounds read low; AID 818; actives 1.5% (n = 140,000);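 active means viability at or under a set limit, the compound median less 4 SD, cut at about 6% in these data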
HCT116 PTEN-null: PTEN-deleted cell growth suppression | HCT116 PTEN-null viability, CellTiter-Glo, 60 h; active compounds read low | viability, % at 10 µM | actives 1.2% (n = 140,000);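 active means viability at or below a set limit, 4 SD under the median of all tested compounds, cut at about 3.7% in these data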;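 further: PTEN knockout HCT116 line with beta catenin targeted HCT116 as companion control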
Ins promoter up: MIN6 insulin promoter up-regulation; AID 1625; actives 0.3% (n = 190,000); z-score at 5 µM; MIN6 insulin promoter-GFP reporter, high-content imaging; active compounds read high;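 active means z-score above 3 at 5 µM with at least 500 cells counted in the well; inconclusive means wells under 500 cells, flagged as cytotoxic or low count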
Lmaj promast: reduces viability of Leishmania major promastigotes. resazurin fluorescence viability. inhibition, % at 10 µM. actives 9% (n = 200,000). AID 1063; in the data active means inhibition above about 50%;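 further: promastigotes grown with compound for 44 hours at 28 °C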
Autophagy HCS: modulators of autophagy. MEF GFP-LC3 puncta imaging; test concentration mostly 10 µM. calls only at 10 µM (by protocol). actives 0.98% (n = 190,000). AID 463193;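 active means percentage of spot-positive cells more than 3 SD above its plate mean, without a fluorescence outlier flag or 80% toxicity; inconclusive means no clear call, values can overlap the other calls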
INS promoter inh: TRM-6 insulin promoter activity inhibition; AID 1273; actives 0.9% (n = 130,000); inhibition, % at 2 µM; TRM-6 cells (human fetal islet line), insulin promoter-eGFP reporter, imaging; reporter expression induced with tamoxifen;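 active means inhibition above the mean plus 3 SD, with well images judged a real hit on visual review, cut at about 60% in these data, passing the limit was not always enough; inconclusive means inhibition over the cutoff but images rejected on review; inactive means inhibition not above the cutoff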
Large screens that a line does not name were inactive. The list is not random: actives were taken first. Their share in the collection is about 9.6%.

Cc1ccc(SCc2nc3ccccc3n2CC(=O)Nc2ccc(Cl)cc2)cc1	none (no result: INS promoter inh)
CC1Cc2nc(SCC(=O)Nc3ccc(F)cc3F)n(C)c(=O)c2S1 (centres undefined)	none
Nc1ccc(C(=O)N2CCCC2)cc1CS(=O)(=O)c1ccc(Cl)cc1	none (no result: bCat KO growth, HCT116 PTEN-null, Ins promoter up)
CC(=O)CC(C)(C)n1nnc(-c2ccccc2)n1	none (no result: INS promoter inh)
CCn1c(=O)n(CCOC)c(=O)c2c3c(sc21)CCCC3	none (no result: Ins promoter up)
O=S(=O)(Nc1ccncc1Cl)c1cc(Cl)ccc1Cl	none (no result: bCat KO growth, HCT116 PTEN-null, Lmaj promast, Autophagy HCS, INS promoter inh)
COc1ccc(CCNC(=S)Nc2cccc3ccccc23)cc1	Lmaj promast 85
COc1ccc(NC2=NCC(Cc3ccc(Br)cc3)S2)cc1 (centres undefined)	Lmaj promast 87.7
O=c1cc(/N=C/c2coc3c(ccc4ccccc43)c2=O)[nH]c(=S)[nH]1	Ins promoter up inconclusive, Lmaj promast 51.4
COc1ccc(Cc2[nH]n3c(=O)cc(C(C)C)nc3c2-c2ccccc2)cc1	Lmaj promast 97 (no result: bCat KO growth, HCT116 PTEN-null)
CC1CCCN(CC(O)CN)C1 (centres undefined)	none (no result: Ins promoter up)
O=c1/c(=C/c2ccc([N+](=O)[O-])cc2)sc2n1CCCN=2	bCat KO growth 2.1
CCCN(CCC)CCCNc1ccc2nnc(-c3ccc(F)cc3)n2n1	Lmaj promast 58.9 (no result: Autophagy HCS, INS promoter inh)
COc1ccccc1N1CCN(C(=O)c2cc(-c3ccc4c(c3)OCO4)on2)CC1	none (no result: INS promoter inh)
O=C(c1ccc2c(=O)n(CC3CCCO3)c(=S)[nH]c2c1)N1CCN(c2ccccc2)CC1 (centres undefined)	bCat KO growth 1.1, HCT116 PTEN-null 1.5 (no result: Ins promoter up)
CC(C)n1c(NCc2nc3ccccc3n2C)nc2ccccc21	Lmaj promast 60 (no result: Ins promoter up)
c1ccc(-c2ccc(-c3cnc4n3CCCCC4)cc2)cc1	Lmaj promast 99
CC(Cc1cccs1)NC(=S)Nc1ccccc1 (centres undefined)	Lmaj promast 60
Cc1nc2c3cc(F)ccc3n(Cc3ccc(F)cc3)c2s1	INS promoter inh 76.7
CCn1c(CNC(=O)c2ccc(OC)cc2)nnc1SCC(=O)c1ccccc1	none
Oc1cccc2ccc(/C=C/c3cccs3)nc12	HCT116 PTEN-null 3.8, Lmaj promast 94.5, Autophagy HCS active
CC(C)CN(Cc1cc(=O)oc2cc3c(cc12)CCCC3)CC(C)C	none (no result: bCat KO growth, HCT116 PTEN-null, Lmaj promast, Autophagy HCS, INS promoter inh)
COc1ccc(-c2[nH]ncc2CN2CCCC(C(=O)c3cccc(OC)c3)C2)cc1 (centres undefined)	none (no result: bCat KO growth, HCT116 PTEN-null, Ins promoter up, INS promoter inh)
O=C(Nc1ccc(F)cc1)c1ccccc1S(=O)(=O)c1ccccc1[N+](=O)[O-]	Lmaj promast 58
O=C(Nc1ccc(Cl)c(Cl)c1)OCc1cccnc1	none (no result: INS promoter inh)
Cc1cccc(CN2CCCC(C(=O)c3ccc4c5c(cccc35)CC4)C2)n1 (centres undefined)	Lmaj promast 53 (no result: bCat KO growth, HCT116 PTEN-null, Ins promoter up)
CCOc1ccc(OCCN(C)Cc2ccccc2)cc1	Lmaj promast 92.8 (no result: Ins promoter up)
CC(=O)Nc1nc(C)c(-c2csc(Nc3ccc(O)cc3)n2)s1	Lmaj promast 62.7
O=C(COc1ccccc1)NC(=S)Nc1cccc([N+](=O)[O-])c1	none
COc1ccc(C(C(=O)NC2CCCCC2)N(C(=O)CCl)c2ccc(C)cc2)cc1 (centres undefined)	bCat KO growth 5.0, HCT116 PTEN-null 2.2, Lmaj promast 91
COc1c(OC(C)=O)ccc(/C=C/c2ccc3cccc(OCc4ccccc4)c3n2)c1[N+](=O)[O-]	Lmaj promast 62
NNC(=O)c1nn(-c2ccccc2)cc1O	none (no result: bCat KO growth, HCT116 PTEN-null)
N=c1c2c(n(Cc3ccc(Br)cc3)c3c1CCC3)CCCC2	Ins promoter up inconclusive, Lmaj promast 100.0
Cc1ccc(CC(=O)NCc2ccc(Cl)cc2)cc1	none (no result: bCat KO growth, HCT116 PTEN-null, INS promoter inh)
CCOc1ccc(CC(=O)NNC(=S)Nc2ccccc2)cc1Br	none
Cc1ccc2nc3c(cc(C#N)c(=O)n3-c3nccs3)c(=O)n2c1	none (no result: Ins promoter up, INS promoter inh)
O=c1cnn(-c2ccccc2)c(-c2ccccc2)c1	Lmaj promast 82
COc1ccc(/C=N\N=C2/SC(CC(=O)O)C(=O)N2c2ccc(O)cc2)cc1OC (centres undefined)	Lmaj promast 56
O=C(NCC(c1cccnc1)N1CCN(c2ccc(F)cc2)CC1)c1ccc(F)cc1 (centres undefined)	Lmaj promast 88
O=C(N=Nc1c(O)n(Cc2ccccc2)c2ccccc12)c1cc2ccccc2cc1O	bCat KO growth 1.7, HCT116 PTEN-null 1.5 (no result: INS promoter inh)
Cc1ccc(N(CC(=O)N2CCc3ccccc32)S(=O)(=O)c2cccs2)cc1	none
O=C1N/C(=N\c2ccccn2)SC1Cc1ccccc1Cl (centres undefined)	none (no result: bCat KO growth, HCT116 PTEN-null, Lmaj promast, Autophagy HCS, INS promoter inh)
CCOc1cc(CNCCc2ccccc2)ccc1OCC(=O)NC(C)(C)C	Lmaj promast 99.8 (no result: INS promoter inh)
COc1ccc2nc(Nc3nc(CSc4ccc(C)cc4)cc(=O)[nH]3)nc(C)c2c1	Lmaj promast 65 (no result: bCat KO growth, HCT116 PTEN-null, INS promoter inh)
CCOc1ccc2[nH]c3c(N4CCN(c5ccccn5)CC4)ncnc3c2c1	Autophagy HCS active, INS promoter inh 87.5 (no result: Ins promoter up)
O=C(Nc1ccccn1)c1ccc2nc(-c3ccccc3)c(-c3ccccc3)nc2c1	none (no result: bCat KO growth, HCT116 PTEN-null, Ins promoter up)
COc1ccc(S(=O)(=O)N(CC(=O)N2CCN(c3ccccc3OC)CC2)c2ccccc2)cc1	Lmaj promast 90.8 (no result: Ins promoter up)
O=[N+]([O-])c1cc(-c2n[nH]c(-c3ccccc3)n2)cc([N+](=O)[O-])c1	Lmaj promast 98
COC(=O)CSc1nc2c(c(-c3ccc(C)o3)c1C#N)CCCC2	none (no result: INS promoter inh)
COc1cc(C(=O)NCC(c2cccnc2)N2CCN(c3ccc(F)cc3)CC2)cc(OC)c1OC (centres undefined)	Lmaj promast 78 (no result: bCat KO growth, HCT116 PTEN-null)
O=C(N/N=C/c1ccc([N+](=O)[O-])s1)C(O)c1ccccc1 (centres undefined)	bCat KO growth 0.8, HCT116 PTEN-null 1.0, Lmaj promast 100.5
CCN1CCN(C(=O)CN(c2cc(OC)ccc2OC)S(C)(=O)=O)CC1	none
Cc1coc2c1C(=O)C(=O)c1c-2ccc2c1CCCC2(C)C	Lmaj promast 98.2 (no result: bCat KO growth, HCT116 PTEN-null, INS promoter inh)
CCN(CC)S(=O)(=O)c1cc([N+](=O)[O-])ccc1N=Nc1c(O)[nH]c2ccccc12	Autophagy HCS active (no result: Ins promoter up)
COc1cc([C@@H]2[C@H]3CN(C)CC=C3C(C#N)=C(N)C2(C#N)C#N)cc2c1OCO2	Autophagy HCS active (no result: Ins promoter up, INS promoter inh)
Cc1ccc(NC(=O)COC(=O)C2CCC(=O)N2)c([N+](=O)[O-])c1 (centres undefined)	none (no result: bCat KO growth, HCT116 PTEN-null, Ins promoter up)
COC(=O)CSc1nc(-c2ccccc2)nc2ccccc12	none (no result: bCat KO growth, HCT116 PTEN-null)
CCS(=O)(=O)CCSC1OC(COC(C)=O)C(OC(C)=O)C(OC(C)=O)C1OC(C)=O (centres undefined)	none (no result: bCat KO growth, HCT116 PTEN-null, INS promoter inh)
Cc1ccsc1/C=C/c1ccc2cccc(O)c2n1	bCat KO growth 5.0, Lmaj promast 98.2
Cc1cccc(NC2=NC(=S)N(c3cccc(C(=O)O)c3)C23CCCCC3)c1	none (no result: bCat KO growth, HCT116 PTEN-null)
CCN(CC)S(=O)(=O)c1ccc(N/N=C/c2ccc(O)cc2O)nc1	Lmaj promast 98
O=C(c1ccc(OC2CCN(Cc3ccccn3)CC2)cc1)N1CCCCO1	Lmaj promast 67 (no result: bCat KO growth, HCT116 PTEN-null, INS promoter inh)
COc1cccc(Nc2nnc(SCC3CCCCO3)s2)c1 (centres undefined)	none (no result: bCat KO growth, HCT116 PTEN-null)
CC1Cc2ccccc2N1C(=O)CN1CCC(n2nnc3cc(C(F)(F)F)ccc32)CC1 (centres undefined)	Lmaj promast 95 (no result: Ins promoter up, INS promoter inh)
CC(C)=CCCC(C)CN1CCC(N2CCC(C(=O)N3CCOCC3)CC2)CC1 (centres undefined)	Lmaj promast 96 (no result: bCat KO growth, HCT116 PTEN-null, INS promoter inh)
Cc1c(Cl)cccc1NC(=S)N(CCCN1CCOCC1)Cc1ccco1	none (no result: bCat KO growth, HCT116 PTEN-null)
CC1Cc2ccccc2N1CC(=O)NC(=O)NC1CCCC1 (centres undefined)	Lmaj promast 98 (no result: bCat KO growth, HCT116 PTEN-null, INS promoter inh)
CCOC(=O)c1c(-c2ccccc2Cl)csc1NC(=O)c1cc(S(=O)(=O)N2CCOCC2)ccc1C	Lmaj promast 83
Cc1ccc(-c2c3c(nc4sc(C(N)=O)c(N)c24)CCC3)cc1	none
c1ccc(-c2nc(-c3ccc(-c4ccon4)s3)no2)cc1	none (no result: bCat KO growth, HCT116 PTEN-null, Lmaj promast, Autophagy HCS, INS promoter inh)
COc1ccccc1N(C)S(=O)(=O)c1ccc(C(=O)NC(C)c2ccccc2)cc1 (centres undefined)	none (no result: bCat KO growth, HCT116 PTEN-null, Lmaj promast, Autophagy HCS, INS promoter inh)
